# Data reported in PMC7862700, “An all-to-all approach to the identification of sequence-specific readers for epigenetic DNA modifications on cytosine”.
# Experiments:
# Test in all cases: DAPPL (digital affinity profiling via proximity ligation, sequencing); 10 mM Tris-HCl pH 7.5, 50 mM NaCl, 1 mM DTT, 4% glycerol, room temperature, 30 min; GST-TFs on glutathione beads, 16-mer random dsDNA library, 0.1% formaldehyde crosslink after washing; high values mean tight binding
# [1] = target: T1, FEV (Homo sapiens, UniProt Q99581 1-238); settings: protein: recombinant; tags: N-terminal GST; dsDNA, one strand shown
# T1 sequence: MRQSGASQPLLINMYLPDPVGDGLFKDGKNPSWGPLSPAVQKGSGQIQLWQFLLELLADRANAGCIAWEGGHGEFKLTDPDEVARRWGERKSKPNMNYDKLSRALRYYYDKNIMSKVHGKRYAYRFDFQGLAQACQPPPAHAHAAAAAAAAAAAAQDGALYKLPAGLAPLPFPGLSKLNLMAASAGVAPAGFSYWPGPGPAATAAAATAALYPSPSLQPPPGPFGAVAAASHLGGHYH
# Method in brief: (§1)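 Human transcription factors fused to GST were expressed in yeast, captured on glutathione beads, given DNA barcodes and pooled with a GST-only negative control. Pools were incubated with 200 nmole of a 16-mer random double-stranded DNA library in Tris/NaCl/DTT/glycerol buffer at room temperature for 30 min. They were then washed, crosslinked with 0.1% formaldehyde, proximity-ligated (BsaI/T4 ligase, 1 h, 37 °C), PCR-amplified and sequenced on an Illumina NextSeq500. Binding signal is each 6-mer's read frequency for a factor divided by its frequency for the GST control.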
# [2] = target: ETV5 (Homo sapiens, UniProt P41161 1-510); settings: protein: recombinant; tags: N-terminal GST; dsDNA, one strand shown
# Method in brief: as §1
# [3] = target: HSF1 (Homo sapiens, UniProt Q00613 1-529); settings: protein: recombinant; tags: N-terminal GST; chain copies: 3; dsDNA, one strand shown
# Method in brief: as §1
# [4] = target: T2, SPIC (Homo sapiens, UniProt Q8N5J4 1-248); settings: protein: recombinant; tags: N-terminal GST; dsDNA, one strand shown
# T2 sequence: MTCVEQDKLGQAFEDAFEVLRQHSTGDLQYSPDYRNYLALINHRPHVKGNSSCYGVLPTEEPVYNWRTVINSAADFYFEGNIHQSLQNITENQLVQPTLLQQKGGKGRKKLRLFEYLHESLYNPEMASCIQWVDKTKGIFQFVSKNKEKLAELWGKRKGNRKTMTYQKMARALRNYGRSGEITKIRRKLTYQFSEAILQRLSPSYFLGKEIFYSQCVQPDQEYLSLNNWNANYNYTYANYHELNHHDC
# Method in brief: as §1
# [5] = target: ELF4 (Homo sapiens, UniProt Q99607 1-663); settings: protein: recombinant; tags: N-terminal GST; dsDNA, one strand shown
# Method in brief: as §1
# [6] = target: T3, ELK4 (Homo sapiens, UniProt P28324-2 1-405); settings: protein: recombinant; tags: N-terminal GST; dsDNA, one strand shown
# T3 sequence: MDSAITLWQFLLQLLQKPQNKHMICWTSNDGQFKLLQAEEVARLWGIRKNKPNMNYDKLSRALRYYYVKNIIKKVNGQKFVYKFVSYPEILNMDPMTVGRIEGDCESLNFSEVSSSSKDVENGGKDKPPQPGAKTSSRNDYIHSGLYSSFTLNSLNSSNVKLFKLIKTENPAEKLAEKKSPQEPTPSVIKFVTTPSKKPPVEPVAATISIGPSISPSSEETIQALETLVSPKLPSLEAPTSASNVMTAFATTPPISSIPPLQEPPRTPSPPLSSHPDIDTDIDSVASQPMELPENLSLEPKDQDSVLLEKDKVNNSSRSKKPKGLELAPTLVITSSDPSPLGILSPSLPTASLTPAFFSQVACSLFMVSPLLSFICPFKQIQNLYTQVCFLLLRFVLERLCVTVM
# Method in brief: as §1
# [7] = target: T4, ETV2 (Homo sapiens, UniProt O00321 1-342); settings: protein: recombinant; tags: N-terminal GST; dsDNA, one strand shown
# T4 sequence: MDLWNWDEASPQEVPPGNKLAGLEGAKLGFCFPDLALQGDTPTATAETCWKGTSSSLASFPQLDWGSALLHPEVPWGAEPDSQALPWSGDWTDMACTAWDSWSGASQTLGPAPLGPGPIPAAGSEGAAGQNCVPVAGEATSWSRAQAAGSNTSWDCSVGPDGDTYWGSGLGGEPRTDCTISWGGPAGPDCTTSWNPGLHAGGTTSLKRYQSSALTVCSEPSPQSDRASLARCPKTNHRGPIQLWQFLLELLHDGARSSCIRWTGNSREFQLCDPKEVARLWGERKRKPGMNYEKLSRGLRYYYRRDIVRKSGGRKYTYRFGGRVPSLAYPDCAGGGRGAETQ
# Method in brief: as §1
# [8] = target: T5, ELF3 (Homo sapiens, UniProt P78545 1-371); settings: protein: recombinant; tags: N-terminal GST; dsDNA, one strand shown
# T5 sequence: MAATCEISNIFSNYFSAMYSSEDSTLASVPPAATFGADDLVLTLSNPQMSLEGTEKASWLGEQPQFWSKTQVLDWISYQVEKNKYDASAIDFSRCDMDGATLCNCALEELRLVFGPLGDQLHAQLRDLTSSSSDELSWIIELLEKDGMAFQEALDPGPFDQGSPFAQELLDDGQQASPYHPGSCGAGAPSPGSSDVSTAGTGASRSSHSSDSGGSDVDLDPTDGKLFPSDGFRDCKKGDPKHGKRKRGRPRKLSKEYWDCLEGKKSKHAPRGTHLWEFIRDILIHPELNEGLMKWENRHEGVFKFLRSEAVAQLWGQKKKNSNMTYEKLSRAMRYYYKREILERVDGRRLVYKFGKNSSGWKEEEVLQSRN
# Method in brief: as §1
# [9] = target: CRX (Homo sapiens, UniProt O43186 1-299); settings: protein: recombinant; tags: N-terminal GST; dsDNA, one strand shown
# Method in brief: as §1
# [10] = target: ETV1 (Homo sapiens, UniProt P50549 1-477); settings: protein: recombinant; tags: N-terminal GST; dsDNA, one strand shown
# Method in brief: as §1
# [11] = target: T6, ERF (Homo sapiens, UniProt P50548 1-548); settings: protein: recombinant; tags: N-terminal GST; dsDNA, one strand shown
# T6 sequence: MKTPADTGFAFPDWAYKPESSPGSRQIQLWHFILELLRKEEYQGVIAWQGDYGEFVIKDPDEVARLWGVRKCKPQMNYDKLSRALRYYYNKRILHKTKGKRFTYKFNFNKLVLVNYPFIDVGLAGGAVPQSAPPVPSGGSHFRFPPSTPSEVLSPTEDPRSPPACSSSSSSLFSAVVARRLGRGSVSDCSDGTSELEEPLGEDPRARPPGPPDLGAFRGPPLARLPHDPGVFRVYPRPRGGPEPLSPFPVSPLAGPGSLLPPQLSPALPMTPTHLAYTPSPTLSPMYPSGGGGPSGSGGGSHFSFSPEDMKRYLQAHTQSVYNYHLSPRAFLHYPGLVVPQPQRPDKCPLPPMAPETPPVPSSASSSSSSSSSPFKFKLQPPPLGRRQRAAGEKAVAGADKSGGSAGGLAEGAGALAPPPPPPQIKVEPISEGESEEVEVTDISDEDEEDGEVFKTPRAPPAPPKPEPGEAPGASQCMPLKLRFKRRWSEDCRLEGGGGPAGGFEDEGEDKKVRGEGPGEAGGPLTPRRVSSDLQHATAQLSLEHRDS
# Method in brief: as §1
# [12] = target: T7, ETV3L (Homo sapiens, UniProt Q6ZN32 1-361); settings: protein: recombinant; tags: N-terminal GST; dsDNA, one strand shown
# T7 sequence: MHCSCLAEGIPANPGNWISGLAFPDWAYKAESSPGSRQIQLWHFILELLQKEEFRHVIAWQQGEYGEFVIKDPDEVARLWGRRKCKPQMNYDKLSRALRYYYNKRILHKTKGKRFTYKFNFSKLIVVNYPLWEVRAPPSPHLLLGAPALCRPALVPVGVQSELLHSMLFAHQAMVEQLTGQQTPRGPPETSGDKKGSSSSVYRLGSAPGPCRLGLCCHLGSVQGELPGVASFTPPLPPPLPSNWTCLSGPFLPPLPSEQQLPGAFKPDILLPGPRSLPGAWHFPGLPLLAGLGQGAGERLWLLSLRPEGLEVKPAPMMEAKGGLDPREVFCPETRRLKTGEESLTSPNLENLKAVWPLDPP
# Method in brief: as §1
# [13] = target: T8, ETS2 (Homo sapiens, UniProt P15036 1-469); settings: protein: recombinant; tags: N-terminal GST; dsDNA, one strand shown
# T8 sequence: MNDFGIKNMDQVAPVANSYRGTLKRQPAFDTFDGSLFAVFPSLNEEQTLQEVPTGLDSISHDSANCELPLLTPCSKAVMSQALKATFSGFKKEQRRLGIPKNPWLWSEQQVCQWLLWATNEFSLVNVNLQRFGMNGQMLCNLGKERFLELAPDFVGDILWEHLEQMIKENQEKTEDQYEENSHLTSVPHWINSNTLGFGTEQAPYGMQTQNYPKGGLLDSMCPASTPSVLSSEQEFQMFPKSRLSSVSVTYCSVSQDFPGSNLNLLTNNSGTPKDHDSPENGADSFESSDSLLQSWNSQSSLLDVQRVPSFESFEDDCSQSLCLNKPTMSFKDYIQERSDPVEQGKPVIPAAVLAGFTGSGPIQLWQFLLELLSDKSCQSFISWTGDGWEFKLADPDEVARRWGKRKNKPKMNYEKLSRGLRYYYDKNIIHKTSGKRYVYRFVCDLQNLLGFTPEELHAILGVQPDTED
# Method in brief: as §1
# [14] = target: T9, SPDEF (Homo sapiens, UniProt O95238 1-335); settings: protein: recombinant; tags: N-terminal GST; dsDNA, one strand shown
# T9 sequence: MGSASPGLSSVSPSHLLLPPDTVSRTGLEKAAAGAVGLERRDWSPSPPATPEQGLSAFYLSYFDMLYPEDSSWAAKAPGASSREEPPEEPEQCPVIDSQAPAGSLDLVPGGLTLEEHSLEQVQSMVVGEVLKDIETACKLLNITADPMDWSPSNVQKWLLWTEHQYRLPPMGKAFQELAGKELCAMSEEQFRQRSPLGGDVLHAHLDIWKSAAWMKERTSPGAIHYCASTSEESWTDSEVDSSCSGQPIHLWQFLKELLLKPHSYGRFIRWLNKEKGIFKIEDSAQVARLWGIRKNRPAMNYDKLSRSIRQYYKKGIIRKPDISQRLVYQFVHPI
# Method in brief: as §1
# [15] = target: T10, ETV7 (Homo sapiens, UniProt Q9Y603 1-341); settings: protein: recombinant; tags: N-terminal GST; dsDNA, one strand shown
# T10 sequence: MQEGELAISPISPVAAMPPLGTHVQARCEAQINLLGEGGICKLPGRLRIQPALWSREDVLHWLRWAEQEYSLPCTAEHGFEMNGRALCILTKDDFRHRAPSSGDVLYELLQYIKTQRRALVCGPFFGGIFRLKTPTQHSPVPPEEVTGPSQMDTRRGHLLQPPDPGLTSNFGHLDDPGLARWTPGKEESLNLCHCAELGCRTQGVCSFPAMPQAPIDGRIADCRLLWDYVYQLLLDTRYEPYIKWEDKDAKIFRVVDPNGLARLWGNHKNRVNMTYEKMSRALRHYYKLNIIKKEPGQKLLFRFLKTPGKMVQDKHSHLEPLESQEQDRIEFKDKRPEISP
# Method in brief: as §1
# [16] = target: T11, ELF5 (Homo sapiens, UniProt Q9UKW6-2 1-255); settings: protein: recombinant; tags: N-terminal GST; dsDNA, one strand shown
# T11 sequence: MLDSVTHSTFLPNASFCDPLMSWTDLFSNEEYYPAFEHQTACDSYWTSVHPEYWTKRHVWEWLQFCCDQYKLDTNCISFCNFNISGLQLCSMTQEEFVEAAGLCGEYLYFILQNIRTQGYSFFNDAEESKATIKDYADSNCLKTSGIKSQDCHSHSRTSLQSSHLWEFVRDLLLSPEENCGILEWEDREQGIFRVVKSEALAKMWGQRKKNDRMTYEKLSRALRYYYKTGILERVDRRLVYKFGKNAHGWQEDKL
# Method in brief: as §1
# [17] = target: T12, ETV3 (Homo sapiens, UniProt P41162-2 1-143); settings: protein: recombinant; tags: N-terminal GST; dsDNA, one strand shown
# T12 sequence: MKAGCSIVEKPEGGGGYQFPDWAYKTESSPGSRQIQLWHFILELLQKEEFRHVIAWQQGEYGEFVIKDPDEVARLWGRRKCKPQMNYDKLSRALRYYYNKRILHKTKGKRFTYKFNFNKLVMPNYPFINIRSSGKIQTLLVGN
# Method in brief: as §1
# [18] = target: ETV6 (Homo sapiens, UniProt P41212 1-452); settings: protein: recombinant; tags: N-terminal GST; dsDNA, one strand shown
# Method in brief: as §1
# ETV6, sequence (P41212 whole entry): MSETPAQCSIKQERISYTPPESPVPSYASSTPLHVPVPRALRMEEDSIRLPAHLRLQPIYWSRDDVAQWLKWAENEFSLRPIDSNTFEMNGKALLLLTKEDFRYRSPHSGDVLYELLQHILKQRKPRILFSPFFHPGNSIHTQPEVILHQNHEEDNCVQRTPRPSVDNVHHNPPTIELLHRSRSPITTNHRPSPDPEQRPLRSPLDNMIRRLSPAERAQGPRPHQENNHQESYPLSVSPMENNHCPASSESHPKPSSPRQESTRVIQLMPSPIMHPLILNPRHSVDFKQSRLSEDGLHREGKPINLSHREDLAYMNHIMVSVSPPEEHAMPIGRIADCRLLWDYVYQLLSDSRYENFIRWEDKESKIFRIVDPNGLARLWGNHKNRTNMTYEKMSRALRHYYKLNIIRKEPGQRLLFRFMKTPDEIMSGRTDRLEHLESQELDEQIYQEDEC
# ELF4, sequence (Q99607 whole entry): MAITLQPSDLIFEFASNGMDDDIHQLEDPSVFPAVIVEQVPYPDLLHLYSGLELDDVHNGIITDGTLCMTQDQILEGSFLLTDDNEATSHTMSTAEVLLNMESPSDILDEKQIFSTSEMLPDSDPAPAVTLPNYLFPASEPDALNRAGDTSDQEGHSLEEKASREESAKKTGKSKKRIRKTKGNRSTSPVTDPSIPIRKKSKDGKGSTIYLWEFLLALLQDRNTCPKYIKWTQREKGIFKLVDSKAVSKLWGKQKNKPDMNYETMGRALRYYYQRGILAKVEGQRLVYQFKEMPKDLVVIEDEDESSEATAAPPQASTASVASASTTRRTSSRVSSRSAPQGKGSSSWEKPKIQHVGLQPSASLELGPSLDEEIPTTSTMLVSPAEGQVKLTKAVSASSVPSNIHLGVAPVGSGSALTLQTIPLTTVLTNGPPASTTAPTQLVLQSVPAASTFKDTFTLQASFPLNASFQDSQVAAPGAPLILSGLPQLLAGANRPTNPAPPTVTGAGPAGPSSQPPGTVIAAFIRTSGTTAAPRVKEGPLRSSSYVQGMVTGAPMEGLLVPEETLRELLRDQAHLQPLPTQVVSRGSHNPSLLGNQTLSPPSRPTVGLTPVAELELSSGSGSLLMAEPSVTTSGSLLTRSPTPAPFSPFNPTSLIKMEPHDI
# ETV1, sequence (P50549 whole entry): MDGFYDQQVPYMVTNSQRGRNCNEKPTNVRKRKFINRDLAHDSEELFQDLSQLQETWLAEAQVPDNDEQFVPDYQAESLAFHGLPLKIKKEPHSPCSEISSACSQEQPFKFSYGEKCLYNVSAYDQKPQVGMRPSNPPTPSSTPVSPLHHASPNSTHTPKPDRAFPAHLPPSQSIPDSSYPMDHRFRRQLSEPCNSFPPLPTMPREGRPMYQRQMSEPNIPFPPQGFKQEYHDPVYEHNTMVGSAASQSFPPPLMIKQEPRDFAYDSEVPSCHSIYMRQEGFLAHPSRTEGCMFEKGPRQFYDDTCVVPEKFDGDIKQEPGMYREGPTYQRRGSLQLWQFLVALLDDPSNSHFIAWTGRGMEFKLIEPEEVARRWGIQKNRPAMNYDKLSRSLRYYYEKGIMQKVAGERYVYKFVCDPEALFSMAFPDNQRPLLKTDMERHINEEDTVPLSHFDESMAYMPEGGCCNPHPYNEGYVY
# ETV5, sequence (P41161 whole entry): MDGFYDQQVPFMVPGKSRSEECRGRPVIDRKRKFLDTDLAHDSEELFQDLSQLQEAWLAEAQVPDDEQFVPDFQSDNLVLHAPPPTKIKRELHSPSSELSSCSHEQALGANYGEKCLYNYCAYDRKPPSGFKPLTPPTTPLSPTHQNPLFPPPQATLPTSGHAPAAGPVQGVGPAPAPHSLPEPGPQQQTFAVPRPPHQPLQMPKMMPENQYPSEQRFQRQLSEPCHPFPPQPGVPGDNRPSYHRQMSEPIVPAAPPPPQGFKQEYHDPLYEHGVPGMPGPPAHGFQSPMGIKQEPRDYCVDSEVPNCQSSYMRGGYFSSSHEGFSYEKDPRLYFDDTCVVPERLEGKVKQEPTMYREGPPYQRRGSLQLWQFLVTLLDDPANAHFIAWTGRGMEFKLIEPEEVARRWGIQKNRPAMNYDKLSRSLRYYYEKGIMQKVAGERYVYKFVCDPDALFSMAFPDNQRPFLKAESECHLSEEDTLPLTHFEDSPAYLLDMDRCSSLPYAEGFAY
# HSF1, sequence (Q00613 whole entry): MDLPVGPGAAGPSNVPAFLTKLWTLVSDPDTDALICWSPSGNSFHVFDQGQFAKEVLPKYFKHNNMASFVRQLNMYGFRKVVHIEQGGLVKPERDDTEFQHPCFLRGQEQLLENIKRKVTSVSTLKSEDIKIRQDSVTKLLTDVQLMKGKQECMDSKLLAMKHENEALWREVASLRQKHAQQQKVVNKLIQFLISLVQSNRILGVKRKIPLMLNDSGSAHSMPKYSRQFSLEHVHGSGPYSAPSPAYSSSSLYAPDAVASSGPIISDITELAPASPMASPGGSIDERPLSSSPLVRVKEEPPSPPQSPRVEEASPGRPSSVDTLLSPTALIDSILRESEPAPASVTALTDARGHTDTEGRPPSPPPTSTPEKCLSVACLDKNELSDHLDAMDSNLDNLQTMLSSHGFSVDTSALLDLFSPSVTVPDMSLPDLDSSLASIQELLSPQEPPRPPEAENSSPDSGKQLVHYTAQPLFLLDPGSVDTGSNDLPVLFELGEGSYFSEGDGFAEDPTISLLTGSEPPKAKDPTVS
# CRX, sequence (O43186 whole entry): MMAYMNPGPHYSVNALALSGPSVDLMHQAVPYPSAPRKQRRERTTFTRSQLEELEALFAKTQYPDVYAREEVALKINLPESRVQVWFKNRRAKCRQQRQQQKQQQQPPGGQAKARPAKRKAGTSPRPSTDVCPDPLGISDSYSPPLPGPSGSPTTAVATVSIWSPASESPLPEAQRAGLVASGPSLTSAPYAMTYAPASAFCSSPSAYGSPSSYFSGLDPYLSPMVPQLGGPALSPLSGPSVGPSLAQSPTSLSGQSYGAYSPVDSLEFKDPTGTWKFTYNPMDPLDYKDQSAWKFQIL
sequence,measurement,setting,value
AAACAC,binding signal,[1],"1.31 fold enrichment (6-mer frequency, TF over GST control)"
same,binding signal,[2],"1.24 fold enrichment (6-mer frequency, TF over GST control)"
same,binding signal,[3],"1.09 fold enrichment (6-mer frequency, TF over GST control)"
same,binding signal,[4],"1.24 fold enrichment (6-mer frequency, TF over GST control)"
same,binding signal,[5],"1.34 fold enrichment (6-mer frequency, TF over GST control)"
same,binding signal,[6],"1.27 fold enrichment (6-mer frequency, TF over GST control)"
same,binding signal,[7],"1.36 fold enrichment (6-mer frequency, TF over GST control)"
same,binding signal,[8],"1.33 fold enrichment (6-mer frequency, TF over GST control)"
same,binding signal,[9],"1.05 fold enrichment (6-mer frequency, TF over GST control)"
same,binding signal,[10],"1.26 fold enrichment (6-mer frequency, TF over GST control)"
same,binding signal,[11],"1.34 fold enrichment (6-mer frequency, TF over GST control)"
same,binding signal,[12],"1.37 fold enrichment (6-mer frequency, TF over GST control)"
same,binding signal,[13],"1.38 fold enrichment (6-mer frequency, TF over GST control)"
same,binding signal,[14],"1.31 fold enrichment (6-mer frequency, TF over GST control)"
same,binding signal,[15],"1.34 fold enrichment (6-mer frequency, TF over GST control)"
same,binding signal,[16],"1.3 fold enrichment (6-mer frequency, TF over GST control)"
same,binding signal,[17],"1.33 fold enrichment (6-mer frequency, TF over GST control)"
same,binding signal,[18],"1.32 fold enrichment (6-mer frequency, TF over GST control)"
